An excerpt weighted towards active compounds, which were near 1.3% of everything screened.
KCNH2 WT inh: KCNH2 (human, wildtype) channel inhibition; Q12809; U2OS, BacMam KCNH2, thallium flux FluxOr; active compounds read low; activity change, % at 1.84 µM; 340,000 tested, 0.37% active; AID 720551;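 active = maximum activity change below -70%; inconclusive = maximum activity change between -70% and -50%; inactive = maximum activity change above -50%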; note: % is set by controls: 0 for no effect and ±100 for the full control effect
Target sequence (Q12809 whole entry, looked up): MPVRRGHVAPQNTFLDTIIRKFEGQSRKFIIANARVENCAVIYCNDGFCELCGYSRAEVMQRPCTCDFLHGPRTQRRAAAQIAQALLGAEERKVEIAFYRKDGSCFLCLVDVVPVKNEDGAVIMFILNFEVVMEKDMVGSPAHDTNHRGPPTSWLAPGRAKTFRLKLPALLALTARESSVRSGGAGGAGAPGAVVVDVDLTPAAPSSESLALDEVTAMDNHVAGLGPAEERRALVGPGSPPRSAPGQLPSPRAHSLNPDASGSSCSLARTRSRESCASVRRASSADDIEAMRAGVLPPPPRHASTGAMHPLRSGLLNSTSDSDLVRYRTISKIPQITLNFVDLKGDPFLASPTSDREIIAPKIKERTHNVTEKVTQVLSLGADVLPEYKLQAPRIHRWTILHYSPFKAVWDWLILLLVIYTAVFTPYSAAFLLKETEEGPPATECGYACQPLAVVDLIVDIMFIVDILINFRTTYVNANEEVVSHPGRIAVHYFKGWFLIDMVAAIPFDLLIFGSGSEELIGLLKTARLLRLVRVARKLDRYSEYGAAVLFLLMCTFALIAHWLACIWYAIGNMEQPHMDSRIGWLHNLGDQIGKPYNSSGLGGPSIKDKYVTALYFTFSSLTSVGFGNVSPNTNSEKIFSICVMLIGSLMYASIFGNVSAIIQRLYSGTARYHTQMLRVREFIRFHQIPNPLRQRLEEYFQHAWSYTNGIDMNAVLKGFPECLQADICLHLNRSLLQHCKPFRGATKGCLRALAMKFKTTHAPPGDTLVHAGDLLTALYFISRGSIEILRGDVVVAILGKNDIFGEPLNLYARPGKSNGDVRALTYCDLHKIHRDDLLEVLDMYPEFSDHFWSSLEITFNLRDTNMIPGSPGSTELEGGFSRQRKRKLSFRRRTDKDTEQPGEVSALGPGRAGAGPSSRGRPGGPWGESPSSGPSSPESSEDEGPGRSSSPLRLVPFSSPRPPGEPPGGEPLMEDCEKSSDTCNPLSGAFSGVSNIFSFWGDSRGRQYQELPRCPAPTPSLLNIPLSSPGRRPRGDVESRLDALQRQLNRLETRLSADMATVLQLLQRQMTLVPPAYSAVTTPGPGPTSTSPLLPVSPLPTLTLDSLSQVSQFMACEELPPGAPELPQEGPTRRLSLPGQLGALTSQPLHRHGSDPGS
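U2OS cells transduced with wild-type KCNH2 virus are loaded with FluxOr dye for 45 min, and thallium flux is measured in kinetic reads before and after stimulation buffer. Rate constants are normalized to DMSO controls.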
KCNH2 3.1 inh: inhibitors of human KCNH2 3.1 potassium channel isoform; U2OS KCNH2 3.1, thallium flux FluxOr; active compounds read low; activity change, % (tested at about 1.8 µM); 340,000 tested, 0.95% active;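 active = maximum activity change below -70%; inconclusive = maximum activity change from -70% to -50%; inactive = maximum activity change above -50%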;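 note: thallium influx rate constant from kinetic fluorescence after stimulation buffer; % is set by controls: 0 for no effect and ±100 for the full control effect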
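Virally transduced U2OS (3.1 isoform, 4 h infection in dark at RT) → overnight 37 C → FluxOr + Red40 in HBSS/HEPES, 45 min → stimulation buffer, 2 min kinetic read → rate constant vs DMSO controls.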
MBNL1-CUG inh: inhibitors of human MBNL1 binding to CUG repeat RNA. Q9NR56. TR-FRET MBNL1-His/biotin-(CUG)12 binding, 665/545 ratio. Potency, µM (doses to about 57.5 µM), for inactives: top-dose activity change, negative = inhibition, actives largely listed as inhibitors. 280,000 tested, 0.036% active; active = well fitted inhibition curve with a large enough effect in the signal ratio, with a control signal flat, not every such curve was filed as active; inconclusive = small, poorly fitted or top-dose-only effect, or effect the other way, or a change in a side signal; inactive = no such curve, though single readings can be large or run the other way; the % refers to the signal ratio; note: potency is the fitted concentration of half-maximal effect; % is set by controls: 0 for no effect and ±100 for the full control effect
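TR-FRET between His-tagged MBNL1 and biotin-(CUG)12 RNA, detected with Tb anti-His antibody (0.055 ng/ul) and streptavidin-XL665 (5 nM), 60 min at room temperature. Compounds titrated 92 nM to 58 uM; 665/545 nm ratio normalized to buffer and complex controls.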
TRPV1 ag: human TRPV1 agonism; TRPV1-expressing cells, Fluo-8 calcium influx, agonist mode; activation, % at 8.33 µM; 320,000 tested, 0.19% active; AID 540275; in the data active = activation above about 80%; inconclusive = between about 30% and that limit; note: 0% is about no effect
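Cells expressing TRPV1 were dye-loaded with Fluo-8 and read kinetically: 10 s baseline, 3 min after compound (agonist portion), then 2 min after EC20 capsaicin (allosteric enhancer portion). Calcium-bound dye fluorescence at 480/520 nm.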
TRPV1 PAM: human TRPV1 potentiation | TRPV1-expressing cells, Fluo-8 calcium influx, capsaicin EC20 potentiation | potentiation, % at 8.33 µM | 320,000 tested, 0.02% active; in the data active = potentiation above about 80%; inconclusive = between about 30% and that limit; note: 0% is about no effect
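TRPV1-expressing cells were cultured overnight at 35.5C and loaded with Fluo-8 calcium dye for 40 to 90 min at room temperature. After a 10 s baseline, compound was added and calcium influx was read kinetically for 3 min (ex 480/em 520 nm).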
* hit, by the source's call; ? = inconclusive; . = no result shown.

SMILES	KCNH2 WT inh	KCNH2 3.1 inh	MBNL1-CUG inh	TRPV1 ag	TRPV1 PAM
CCOCC(=O)Nc1ccccc1C(=O)O	-3	-13	-7%	0	5
c1ccc(CCN(Cc2ccccc2)C2CCN(C3CCCC3)CC2)cc1	12	-88*	-16%	7	-11
C/C(=N\NC(=O)c1ccccc1-n1cccc1)C1CC1	-4	-76*	-7%	0	0
CN(CC(=O)Nc1ccccc1Cl)CC(=O)c1c(N)n(Cc2ccccc2)c(=O)n(C)c1=O	2	-24	.	-2	-6
COc1ccc(Cn2c(CCC(=O)O)nc3cccnc32)cc1	-4	-72*	-8%	1	1
CCCCOc1ccc(C(=O)Nc2ccncc2)cc1	8	-3	13%	93*	-7
CN1CCC(Oc2ccccc2Sc2ccccc2)CC1	-71*	5	-8%	4	0
CCOc1ccc(Nc2ncnc3c2cnn3C)cc1	2	4	-6%	?	-10
CS(=O)(=O)N(Cc1ccccc1Cl)c1ccc(C(=O)NCc2ccccn2)cc1	0	6	-13%	0	3
CCN(CC)c1ccc(CNc2nc3ccccc3n2CCN2CCOCC2)cc1	23	-77*	-9%	10	-7
O=C1c2cccnc2C(Nc2ccc(F)c(Cl)c2)N1Cc1cccs1 (configuration not stated)	0	0	-28%	?	-9
NNC(=O)CN1C(c2cccc(Cl)c2)=Nc2ccc(Br)cc2C1c1ccccc1 (configuration not stated)	-2	-13	-3%	0	1
CC(=O)c1ccc(S(=O)(=O)N2CCN(c3ccnc4cc(Cl)ccc34)CC2)cc1	-123*	-98*	.	.	.
COc1ccc(N2CC(NC(=O)N3CCc4ccccc43)CC2=O)cc1OC (configuration not stated)	-6	20	-7%	2	7
CCCCN1C(=O)C(=Nc2cccc3cnccc23)c2ccccc21	-14	5	?	-1	11
Cc1ccc(OCCN2CCN(c3nc(NCc4ccco4)c4ccccc4n3)CC2)cc1	-131*	-104*	-9%	5	-8
N#CC(C#N)=C1C=C2C=C(N3CCOCC3)CCC2CC1 (configuration not stated)	-36	-19	?	140*	-12
COc1ccc(CN(C)CC(=O)Nc2ccc(N3CCOCC3)cc2)cc1OC	14	6	-3%	-8	9
NC(=O)C1(N2CCCCC2)CCN(C(=O)c2cc(COc3c(F)cccc3F)on2)CC1	-9	-13	.	.	.
COc1ccc(/C=C(\NC(=O)c2ccc([N+](=O)[O-])cc2)C(=O)NCCCN2CCOCC2)cc1	-46	?	?	-8	10
COc1ccc(NC(=O)c2ccc(-c3ccccc3)cc2)cc1NS(=O)(=O)c1ccc(F)cc1	-2	-77*	.	0	-15
CN1CCN(C(=O)C2=C[C@H](c3ccc4c(c3)OCO4)C[C@H](OCCCCO)O2)CC1	-1	-91*	.	.	.
O=C(CN1CCC(C(O)(c2ccccc2)c2ccccc2)CC1)Nc1ccccc1	9	-80*	-10%	3	?
O=C(c1cc(-c2ccc(Cl)cc2)n(-c2ccc(Cl)cc2)n1)N1CCOCC1	-70*	-98*	-3%	?	-16
CCN1CCN(C2=CC3=CC(=C(C#N)C#N)CCC3CC2)CC1 (configuration not stated)	-19	-14	?	99*	-21
SMILES	KCNH2 WT inh	KCNH2 3.1 inh	MBNL1-CUG inh	TRPV1 ag	TRPV1 PAM
COc1ccc(Br)cc1C(=O)Nc1ccccc1N1CCN(C(=O)c2ccccc2)CC1	-85*	17	-1%	1	14
OCC1(CCOc2ccccc2)CCN(Cc2cn[nH]c2-c2ccc(F)cc2)CC1	?	-104*	-14%	0	0
CN(CC(=O)Nc1ccc(F)cc1)CC(=O)N(C)C1(C#N)CCCCC1	0	-115*	.	2	1
CCN(C[C@H]1N[C@@](CC)(C(=O)OC)[C@H]2C(=O)N(C)C(=O)[C@@H]12)S(=O)(=O)c1ccc(F)cc1	3	-2	.	.	.
COc1ccccc1N1CC(C(=O)OC(C)C(=O)Nc2ccc(F)cc2)CC1=O (configuration not stated)	7	-2	.	.	.
O=C(OCc1cn([C@H]2C[C@H](c3ccccc3)N(Cc3cccs3)C[C@@H]2O)nn1)c1ccccc1	-1	9	.	.	.
O=C(CCCl)Nc1cccc2cccnc12	.	.	.	-4	29
CCOc1cccc(CN2CCCC(N3CCc4cc(OC)c(OC)cc4C3)C2)c1O (configuration not stated)	6	-4	1%	17	9
Clc1ccccc1Cn1nnc(-c2ccccc2)n1	9	-12	-4%	1	1
Cc1noc(C)c1CSc1nc2sc3c(c2c(=O)n1C)CCCC3	8	-102*	-10%	11	-6
Cc1cccc(Cn2c(O)c(N=NC(=S)Nc3ccccc3F)c3ccccc32)c1	.	-91*	2%	-4	13
COc1cc(NC(=O)c2ccc3c(SCC(=O)O)c4c(nc3c2)CCCC4)cc(OC)c1OC	.	-77*	-18%	1	2
NS(=O)(=O)c1ccc(NC(=O)c2ccc3c(c2)CCCC3)cc1	14	8	13%	92*	-5
CCOc1ccc(CCNS(=O)(=O)c2cc3c(cc2C)NC(=O)CO3)cc1OCC	-1	-5	-11%	-1	5
C#CCNC(=O)C1CCN(c2ccc(S(=O)(=O)N3CCOCC3)cc2Cl)CC1	-3	-2	-26%	82*	-11
S=c1[nH]cnc2scc(-c3ccc(Br)cc3)c12	-84*	0	88%	-4	-12
Cc1onc(-c2c(F)cccc2Cl)c1C(=O)Nc1cccc(S(=O)(=O)N2CCOCC2)c1	5	-8	.	.	.
Cc1noc(C)c1NC(=O)N(C)C[C@H]1Oc2ccc(NC(=O)Cn3cnnn3)cc2C(=O)N([C@H](C)CO)C[C@@H]1C	-10	-8	.	.	.
Cc1nn2c(=O)cc(CSCC(=O)Nc3ccccc3F)nc2s1	-17	-142*	-11%	-2	2
COc1ccc(NC2CCCN(C(=O)CCc3ccccc3F)C2)cc1 (configuration not stated)	3	-12	3%	81*	-1
COc1cccc(CCNC(=O)CCc2nnc(-c3ccc4c(c3)OCO4)o2)c1	-17	12	-9%	1	3
COCCNC(=O)CSc1ccccc1C(=O)NC1CCCc2ccccc21 (configuration not stated)	-11	1	-3%	-1	25
COc1ccc(CNS(=O)(=O)c2cc3c4c(c2)C(C)C(=O)N4CCC3)cc1 (configuration not stated)	-12	3	3%	-2	13
